We go through 25 compounds from PubChem BioAssay (NCATS).

Records with an inconclusive call do not appear. Unmarked numbers belong to inactive results. The source made the active and inactive calls. Calls come from the whole dose curve; as a rule, active = well fitted curve in the direction sought with a large enough effect; inconclusive = small, poorly fitted or top-dose-only effect, or another doubt; inactive = no such curve, though single readings can be large; an effect the other way counts as inactive or inconclusive.

In one assay the test system is MCC-13. Nature of the assay: qHTS assay to identify novel small-molecules to repurpose for Merkel cell carcinoma treatment (AID 1296009). Note: nearly all actives have a fitted effect of over 60% in size. The note with it: MCC and control cell lines, CellTiter-Glo viability, 72 h; series mostly up to 46 µM. In a few lines: (§1)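 CellTiter-Glo luminescence after 72 hr compound exposure at 37 degree celsius gave cell viability. Libraries NPC and MIPE were run as 8- and 11-point dose responses; RLUs normalized to DMSO (negative) and no-cell (cytotoxicity) controls.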

For the next assay, the system named is MCC-26. The description is as above. The note with it: MCC and control cell lines, CellTiter-Glo viability, 72 h; series mostly up to 46 µM. In a few lines: as §1
A further assay deals with MKL-1. The description is as above. Conditions: MCC and control cell lines, CellTiter-Glo viability, 72 h; series mostly up to 46 µM. Put shortly: as §1
The next assay deals with UISO. The description is as above. Conditions: MCC and control cell lines, CellTiter-Glo viability, 72 h; series mostly up to 46 µM. In a few lines: as §1
The next assay concerns WaGa. The description is as above. The note with it: MCC and control cell lines, CellTiter-Glo viability, 72 h; series mostly up to 46 µM. Put shortly: as §1
For the next assay, the system named is C33A. In words: Primary qHTS to identify gynecologic anti-cancer compounds using libraries of approved drugs and bioactive compounds (AID 1345084). Note: nearly all actives have a fitted effect of over 55% in size. Conditions: Gynecologic cancer cell panel viability, ATPlite luminescence, 48 h; series mostly up to 57.5 µM. Put shortly:
(§2)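 Cells, 1,000 per well, plated 16 h, then exposed 48 h at 37 C to compounds. Viability by ATPlite luminescence after 15 min at room temperature.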

The subject of another assay is CAOV3. The assay is described as above. Conditions: Gynecologic cancer cell panel viability, ATPlite luminescence, 48 h; series mostly up to 57.5 µM. Put shortly:
as §2

The test system of the next assay is MKL-2. In words: qHTS assay to identify novel small-molecules to repurpose for Merkel cell carcinoma treatment (AID 1296009). Note: nearly all actives have a fitted effect of over 60% in size. Conditions: MCC and control cell lines, CellTiter-Glo viability, 72 h; series mostly up to 46 µM. Put shortly: as §1
For the next assay, the system named is NIH3T3. Described as above. The note with it: MCC and control cell lines, CellTiter-Glo viability, 72 h; at 44.8 µM (top of the series) unless noted. Put shortly:
as §1
Potency is the fitted concentration of half-maximal effect.

For `CCCCC/C=C\C/C=C\CCCCCCCC(=O)NC(C)c1ccccc1` (centres undefined), the Potency result with MCC-13, with MCC-26, in the assay on MKL-1, with UISO, with WaGa and in the assay on C33A was “inactive” each time. Besides, the Potency entry in the assay with CAOV3 was “inactive”.

Take `OCc1c[nH]c2ccccc12`: the Potency result in the assay with MCC-13 and in the assay on MCC-26 was “inactive” each time. Besides, the results for the Potency with MKL-2, in the assay on UISO and with C33A were 24.3 µM (active), 10.9 µM (active) and 35.5 µM (active), respectively.

Take `OC1(c2ccc(Cl)c(C(F)(F)F)c2)CCN(CCCC(c2ccc(F)cc2)c2ccc(F)cc2)CC1`: the Potency in the assay on MCC-13 is 18.8 µM (active); in the assay on MKL-1, 7.5 µM (active); in the assay on MKL-2 it was 5.31 µM (active); with UISO it was 10.6 µM (active); in the assay with WaGa it was 15 µM (active).

`Cc1ccc(CCn2c3c(c4cc(Cl)ccc42)CN(C)CC3)cn1`: the Potency result with MCC-13, with MCC-26, in the assay with MKL-1, with UISO and with C33A was “inactive” throughout.

Take `CCOC(=O)N1CCC(n2c(=O)[nH]c3cc(Cl)ccc32)CC1`: the Potency entry in the assay with MCC-13, in the assay with MCC-26, in the assay on MKL-1, with C33A and in the assay on CAOV3 was “inactive” each time.

Turning to `CN1CCC(Nc2ncc3ncnc(Nc4ccc(F)c(Cl)c4)c3n2)CC1`, the Potency entry in the assay on MCC-13, in the assay on MCC-26 and in the assay on UISO was “inactive” throughout. Further, the Potency in the assay with MKL-2 was 15 µM (active).

As to `C[C@H](CN1CCCC1)C(=O)c1ccc(C(F)(F)F)cc1`, the Potency result in the assay with MCC-13, with MCC-26, with MKL-1, in the assay on UISO, with WaGa and with CAOV3 was “inactive” throughout.

For `Cc1ccc(C(=O)Oc2ccc(C(O)CNC(C)(C)C)cc2OC(=O)c2ccc(C)cc2)cc1` (centres undefined), the Potency entry in the assay with MCC-13, with MCC-26, in the assay on UISO and with C33A was “inactive” each time. Besides, in the assay on NIH3T3, the compound was called inactive.

In the case of `CC1CCCCN1CCCOC(=O)c1ccc(OC2CCCCC2)cc1` (centres undefined), the Potency entry in the assay on MCC-13, with MCC-26, in the assay on UISO, in the assay with C33A and with CAOV3 was “inactive” throughout.

`CCCCN(CCN(CCCC)C(=O)N1CCOCC1)C(=O)N1CCOCC1`: the Potency result with MCC-13, in the assay on MCC-26, in the assay with MKL-1, with WaGa, with C33A and with CAOV3 was “inactive” throughout.

Turning to `C/C(=C(/OCCOc1ccc(Cl)cc1)c1ccc(Cl)cc1Cl)n1ccnc1`, the Potency result in the assay with MCC-13, with MCC-26, in the assay on MKL-1 and with C33A was “inactive” each time.

In the case of `O=C1Cc2cc(Cl)ccc2N1`, the Potency result in the assay on MCC-13, in the assay with MCC-26, in the assay on MKL-1, in the assay on WaGa, in the assay on C33A and in the assay with CAOV3 was “inactive” throughout.

On to `CC(=O)/C=C/C=C1/C2CCC(C2)C1(C)C` (centres undefined), for which the Potency entry with MCC-13, in the assay with MCC-26, with MKL-1, with UISO, in the assay with C33A and in the assay on CAOV3 was “inactive” throughout.

In the case of `C[C@H](N)C(=O)N[C@@H](C)C(=O)NC1[C@H]2CN(c3nc4c(cc3F)c(=O)c(C(=O)O)cn4-c3ccc(F)cc3F)C[C@@H]12` (some centres undefined), the Potency entry in the assay with MCC-13, in the assay with MCC-26, in the assay with C33A and in the assay with CAOV3 was “inactive” throughout.

`Cc1cccc(N(C)C(=S)Oc2ccc3c(c2)C2CCC3C2)c1` (centres undefined): the Potency entry with MCC-13, in the assay with MCC-26, in the assay with MKL-1, with C33A and in the assay with CAOV3 was “inactive” throughout.

Consider `CN(C)[C@@H]1C(=O)C(C(N)=O)=C(O)[C@@]2(O)C(=O)C3=C(O)c4c(O)cccc4C[C@H]3C[C@@H]12`, for which the Potency result in the assay on MCC-13, in the assay on MCC-26, in the assay on C33A and with CAOV3 was “inactive” in each case.

`CN(C)CCOC(c1ccccc1)c1ccc(Br)cc1` (centres undefined): the Potency result in the assay with MCC-13, in the assay on MKL-1, in the assay with UISO and in the assay with C33A was “inactive” throughout. In the assay on WaGa, the Potency was 23.7 µM (active).

In the case of `CC(=O)OCC(=O)[C@@]1(O)CCC2C3CCC4=CC(=O)CC[C@]4(C)C3[C@@H](O)C[C@@]21C` (some centres undefined), the Potency entry in the assay on MCC-13, in the assay with MKL-1, in the assay with MKL-2, with UISO, with WaGa and in the assay on C33A was “inactive” each time.

For the compound `CC(=O)OC/C=C(C)/C=C/C=C(C)/C=C/C1=C(C)CCCC1(C)C`, the Potency result in the assay with MCC-13, in the assay on UISO, in the assay on C33A and in the assay on CAOV3 was “inactive” in each case. In addition, in the assay with MKL-2, the Potency is 3.76 µM (active).

For the compound `CC(C)C(=O)Nc1cccc(C2CN3CCSC3=N2)c1` (centres undefined), the Potency entry in the assay on MCC-13, with MKL-1, in the assay on MKL-2, with UISO, in the assay on WaGa and in the assay with C33A was “inactive” each time.

Take `Nc1ccc(C(=O)OCC(O)CO)cc1` (centres undefined): the Potency result in the assay with MCC-13, with MKL-1, in the assay with MKL-2, in the assay with UISO, in the assay with WaGa and in the assay on C33A was “inactive” throughout. Moreover, in the assay with CAOV3, the Potency entry was “inactive”.

As for `CCCCCCCCCCCCCC[N+](C)(C)C`, the Potency in the assay on MCC-26 is 16.8 µM (active); with MKL-1, 1.19 µM (active); in the assay with MKL-2 it was 1.19 µM (active); in the assay on UISO, 2.37 µM (active); in the assay on WaGa, 1.33 µM (active).

Take `Cc1ccccc1C(=O)N1CC/C(=N\OS(=O)(=O)O)c2ccc(Cl)cc21`: the Potency entry with MCC-13, with MKL-1, in the assay with MKL-2, in the assay with UISO, with WaGa and with C33A was “inactive” in each case. The Potency result in the assay with CAOV3 is “inactive”.

For the compound `O=S(=O)(O)c1ccc2nc(-c3ccccc3)[nH]c2c1`, the Potency entry in the assay with MCC-13, in the assay on MKL-1, with MKL-2, in the assay on UISO and with CAOV3 was “inactive” each time.

As to `COc1ccc(OC(=O)N(CC(=O)O)Cc2ccc(OCCc3nc(-c4ccccc4)oc3C)cc2)cc1`, the Potency entry in the assay with MCC-13, in the assay with MKL-1, in the assay on MKL-2, in the assay with UISO, in the assay on WaGa and in the assay on C33A was “inactive” in each case.
